High-throughput results (PubChem BioAssay)
Pf apPOL block = Pf-apPOL DNA polymerase inhibition; Recombinant Pf-apPOL, molecular beacon fluorescence, 1.5 h; inhibition, % at 10 µM; 210,000 tested, 0.25% active; AID 1794808
mHTT-CaM PPI inh = mHTT-calmodulin interaction abrogation; 190,000 tested, 3.6% active; inhibition, % at 15 µM; P42858; AlphaScreen His-mHTT/GST-CaM binding, luminescence
Numbers stand for hits; - = inactive; . = no result shown. A selection: hits, their analogues and other compounds. The true share with any hit is near 3.6%. Cut-off read from the data, not from the text of the source: active = inhibition above about 50%; inactive = the rest.

SMILES | Pf apPOL block | mHTT-CaM PPI inh
Cc1c(Cl)cccc1NC(=O)Cn1[nH]c2c(cnc3ccc(F)cc32)c1=O | - | 58
COc1ccc(C(C#N)N2N=C(C)CC2c2ccccc2)cc1OC (stereo unspecified) | - | -
CC(=O)Nc1ccc(C(=O)N2CCc3cn(CC(C)C)c4cccc(c34)C2)cc1 | - | 72
Cc1occc1C(=O)Nc1ccccc1NC(=O)c1ccoc1C | - | -
CC1=NN(c2ccccc2)C(=O)/C1=C/c1cc(Cl)c(O)c(Cl)c1 | - | 64
COc1cccc(N2COc3cc(C)c(Cl)c(C)c3C2)c1 | - | 98
Cc1ccc(CNC(=O)C2CCN(c3nn4c(=O)c5c(nc4s3)CCCC5)CC2)cc1 | - | 89.1
N#C/C(=C\c1ccccc1F)c1nc(-c2ccc([N+](=O)[O-])cc2)cs1 | - | -
O=C(Nc1ccccc1)c1nc[nH]c1C(=O)Nc1ccccc1 | - | -
COc1ccc(C2CC(c3cccc(F)c3)=NN2C(=O)CN2CCOCC2)cc1 (stereo unspecified) | - | 74
COc1cc(NC(=O)Cn2nc([N+](=O)[O-])c(Br)c2C)c(OC)cc1Cl | - | -
Clc1ncnc2c1ncn2C1CCCCO1 (stereo unspecified) | . | 75
COc1ccc(NC(=O)CN2CCN(C3c4ccccc4-c4ccccc43)CC2)cc1 | - | 55.0
Cc1ccc(C(NC(=O)CC(C)C)c2ccc3cccnc3c2O)cc1 (stereo unspecified) | - | -
CSc1ccc(NC(=O)N2CCC(Cc3nc4cccnc4n3C(C)C)C2)cc1 (stereo unspecified) | - | -
O=C1C(=Cc2ccc(-c3ccccc3[N+](=O)[O-])o2)C(=O)c2ccccc21 | - | -
Cc1ccc(-c2csc(NC(=O)CN3C(=O)c4ccccc4C3=O)n2)o1 | - | -
CCC(C)NC(=O)c1cnn2c(C)c(Cc3c(C)cc(C)cc3C)c(C)nc12 (stereo unspecified) | - | -
O=C(Nc1nc(-c2ccccn2)cs1)c1ccc(N2C(=O)CCC2=O)cc1 | - | 100.0
Cc1ccc(CNC(=O)c2ccc(N3C(=O)NC4CC3(C)Oc3ccccc34)cc2)cc1 (stereo unspecified) | - | 55
CCn1cc2c3c(cccc31)CN(C(=O)c1cccc(OC)c1)CC2 | - | 69
Cc1cc(C)cc(S(=O)(=O)N2CCCC(C)(C(=O)NCc3ccccc3)C2)c1 (stereo unspecified) | - | -
O=C1C2C3C=CC(CO)(O3)C2C(=O)N1c1ccc(Cl)c(C(F)(F)F)c1 (stereo unspecified) | - | -
COc1ccc(/C=C2N=C(/C=C/c3cccc([N+](=O)[O-])c3)OC\2=O)c(OC)c1OC | - | -
COc1ccc(-c2csc(Nc3ccc(N)cc3)n2)cc1 | - | 88
SMILES | Pf apPOL block | mHTT-CaM PPI inh
COc1cccc(CNC(=O)C2(C)CCCN(C(=O)Nc3ccc(F)cc3)C2)c1 (stereo unspecified) | - | -
CCc1ccc(NS(=O)(=O)c2ccc(OC)cc2)cc1 | - | -
Cc1cccc(NC(=O)CSc2cn(CCNC(=O)c3ccc(F)cc3)c3ccccc23)c1 | - | -
Cc1ccc2[nH]cc(CCN3CC(C(=O)Nc4nncs4)CC3=O)c2c1 (stereo unspecified) | - | -
NS(=O)(=O)c1ccc(NC(=O)c2ccc(F)cc2)cc1 | - | -
O=S(=O)(Nc1ccc2c(c1)oc1ccccc12)c1ccc2ccccc2c1 | . | 76.7
COc1ccc(-c2nnc(NC(=O)c3cccs3)o2)cc1 | - | 66.0
COCCN1C(=O)C(=O)C(=C(O)c2ccc(OC)cc2C)C1c1cc(OC)ccc1OC (stereo unspecified) | - | -
Cc1cc(=O)[nH]c(SCc2ccc(F)cc2)n1 | - | -
COc1ccc(C=C2Oc3cc(OCC=C(C)C)ccc3C2=O)c(OC)c1OC | - | -
Cc1ccn2c(NC(=O)C(C)C)c(-c3ccc(F)cc3)nc2c1 | - | -
CN1CCC2(CC1)N=C(c1ccc(Br)cc1)CC(c1cc(Cl)ccc1O)N2 (stereo unspecified) | - | 100
COc1ccccc1C(NC(=O)C1CCCCC1)c1cc([N+](=O)[O-])c2cccnc2c1O (stereo unspecified) | - | 54.0
COc1cccc(C(=O)Nc2c(-c3cccn3C)n[nH]c2C)c1 | - | -
CC12CC3CC(C)(C1)CC(C(=O)N1CCCCC1)(C3)C2 | - | -
COc1ccc(C(=O)Oc2ccc3c(=O)c(-c4ccc(OC)cc4)c(C)oc3c2)cc1 | - | -
CCCC(=O)NC(c1cccs1)c1cc(Cl)c2cccnc2c1O (stereo unspecified) | - | 100
COc1cc(CNc2ccc3c(c2)CCC3)c([N+](=O)[O-])cc1OC | - | 71
N#CCC[C@@H]1CC[C@]2(CCCN(C(=O)c3ccccc3)C2)O1 | - | -
COc1ccc(CNC(=O)c2ccnc(N3CCNC(c4ccccc4)C3)c2)cc1 (stereo unspecified) | - | -
CCOC(=O)c1c(-c2ccccc2)oc2c1cc(OC(=O)c1cc(OC)c(OC)c(OC)c1)c1ccccc12 | 58.2 | -
Cc1ccc(OCC(=O)Nc2cc(-c3nc4ncccc4o3)ccc2Cl)cc1 | - | -
COc1ccccc1NC(=O)c1cccc2c1C(=O)c1ccccc1-2 | - | -
Cc1ccc(C)c(N2CCC(C(=O)Nc3cccc(Cl)c3)C2=O)c1 (stereo unspecified) | - | -
Clc1ccc2c(Nc3ccccc3Cl)ccnc2c1 | - | .
SMILES | Pf apPOL block | mHTT-CaM PPI inh
Cc1nc2cccnc2n1-c1ccc(CC(=O)N(C)C)cc1 | - | -
COc1ccccc1C1=NN(C(=O)CN2CCCC2)C(c2ccc(C)cc2)C1 (stereo unspecified) | - | -
COc1ccc(C2C=C(c3cccc(NC(C)=O)c3)Nc3ncnn32)c(OC)c1 (stereo unspecified) | 83 | -
COc1ccc(N2COc3ccc(Cl)cc3C2)cc1 | - | 73
O=C(O)c1cc(Cl)c(Cl)cc1C(=O)Nc1ccc(Cl)cc1 | - | -
O=C(CN1C(=O)C(c2ccccc2)=NC12CCCCC2)Nc1ccc2c(c1)OCCO2 | - | -
CCOc1ccc(S(=O)(=O)N=C2C=C(Nc3ccc(OC)cc3)C(=O)c3ccccc32)cc1 | - | 89.0
Cc1oc(C2CCN(C(=O)c3cc4ccccc4[nH]3)CC2)nc1C(=O)N1CCCC1 | - | 82.7
O=C(Nc1ccc(Cl)cc1)c1cc(S(=O)(=O)NC2CCCCCC2)ccc1F | 78.4 | -
O=C(Nc1ccccc1)c1ccc(-c2ccc(F)cc2)nc1 | - | -
Cc1ccc(-n2cc(C(=O)N3CCCCCC3)nn2)cc1 | - | -
CCCCOc1ccc(C2=N/C(=C\c3ccc(F)cc3)C(=O)O2)cc1 | - | -
O=C(COc1ccccc1)N1CCCCC1 | - | -
O=C(Nc1ccccn1)c1nc(-c2ccc(Cl)cc2)n2c1CCCCC2 | - | -
Clc1ccc2c(c1)Nc1ccccc1S2 | . | -
CCN1c2cc(C)ccc2-n2cccc2C12CCN(C(=O)c1ccccc1OC)CC2 | - | -
CCn1ccc2oc(C)c(C(=O)NCc3cc(C)ccc3C)c2c1=O | - | -
CCCCC(=O)NC(c1ccccc1)c1ccc2cccnc2c1O (stereo unspecified) | - | 100.0
Cc1nc2c(C(=O)NCCc3ccccc3)c[nH]n2c(=O)c1Cl | - | -
Cn1cnc2cc(CNC(=O)Cc3ccsc3)ccc21 | - | -
OC(COCCC12CC3CC(CC(C3)C1)C2)CN1CCN(c2ccccc2F)CC1 (stereo unspecified) | - | 53.3
Cc1cc(C)cc(C(=O)Nc2c3c(nn2-c2ccccc2C)CSC3)c1 | - | -
COc1cccc(C2C(N3C(=O)c4ccccc4C3=O)C(=O)N2c2cccc(C)c2)c1 (stereo unspecified) | - | -
